About 37,000 (12%) of roughly 300,000 compounds were called active. Shown is part of a subset that was picked to be rich in actives. Values without a mark were called inactive. No stated cut-off is given here; in the data, active means max response mostly above about 13% (no sharp cut-off); inactive means mostly below about 14%.
assay: Cycloheximide Counterscreen for Small Molecule Inhibitors of Shiga Toxin; settings: cell reporter, cycloheximide protein synthesis inhibition counterscreen; stronger effect = higher value; further: read at 38.3 µM for the half of the compounds with a filed dose; 0% is about no effect

| Structure (SMILES) | max response |
| --- | --- |
| O=C(NNc1c2ccccc2nc2ccccc12)c1cc2ccccc2cc1O | -1.17% |
| Cc1c(C)n(Cc2ccc(Cl)cc2)c2ccc(C(=O)NCCCN3CCOCC3)cc12 | -6.61% |
| CN(c1ccccc1)c1nc(N)c([N+](=O)[O-])c(NCc2ccco2)n1 | 1.96% |
| O=c1c2ccccc2nc2n1C(CSCc1ccccc1)CS2 (stereo not drawn) | -1.46% |
| O=C(Nn1cnc2ccccc2c1=O)c1ccc([N+](=O)[O-])cc1Cl | 3.29% |
| Cc1nc(N2CCN(c3ccccn3)CC2)c2c(C)c(C(=O)Nc3ccc(F)c(Cl)c3)sc2n1 | -3.16% |
| CNC(=O)c1ccc2nc(NC(C)=O)sc2c1 | 38% (active) |
| CC(=O)Nc1cccc([N+](=O)[O-])c1 | 5.16% |
| O=S(=O)(/C=C/c1ccccc1)N1CCNCC1 | 0.861% |
| COc1cc(C(=O)NN(CCC#N)C2=NS(=O)(=O)c3ccccc32)cc(OC)c1OC | -4.44% |
| O=Cc1c(NCCCN2CCCC2=O)c2ccccc2[nH]c1=O | -2.01% |
| CCOC(=O)c1sc(NC(=O)CSc2n[nH]c(CC)n2)nc1C | 0.587% |
| COC(=O)c1cc(S(=O)(=O)Nc2ccc(C)c(F)c2)c[nH]1 | 1.38% |
| COc1cc(/C=C(\C#N)c2nc3c(s2)CC(C)CC3)ccc1O (stereo not drawn) | 26.5% (active) |
| COc1ccc(CCNC2=CC(=O)CC(C)(C)C2)cc1 | 17% |
| Cc1sc(NC(=S)NC(=O)c2cccs2)nc1-c1ccc(CC(C)C)cc1 | 9.37% |
| COc1ccc(-c2cc(=O)oc3cc(OCC(=O)N(C)C4CCS(=O)(=O)C4)ccc23)cc1 (stereo not drawn) | 3.93% |
| CCOC(=O)C1CCCN(C(=O)c2cncc(Br)c2)C1 (stereo not drawn) | -3.79% |
| O=C(Cn1cnc([N+](=O)[O-])n1)NCCc1ccccc1 | 6.14% |
| Cc1ccc2nc(COc3ccc(N(C)S(=O)(=O)c4ccccc4)cc3)cc(=O)n2c1 | -1.15% |
| CC(C)NC(=O)/C(C#N)=C\c1ccc(N(C)C)c(Br)c1 | 27.9% (active) |
| CCC/C=C(\CCC)C(NC(=O)Cc1ccccc1)c1ccc(C(=O)OC)cc1 (stereo not drawn) | -2.68% |
| S=C(Nc1ccc(Br)cc1Cl)N1CCC2(CC1)OCCO2 | 20.3% (active) |
| Cc1cc(C)n(CC(O)CN(c2ccccc2)S(=O)(=O)c2ccc3ccccc3c2)n1 (stereo not drawn) | -3.48% |
| COc1cc(/C=C/C(=O)OCC(=O)Nc2cccc(Oc3ccccc3)c2)ccc1O | 10.4% |
| O=C(CCC(=O)c1cccs1)NC1CCCCCC1 | 21.2% (active) |
| O=C(COC(=O)C1CCCCC1)Nc1ccc([N+](=O)[O-])cc1 | 24.8% (active) |
| C=CCn1c(Oc2ccc(C(=O)OC)cc2)nc2c1c(=O)n(C)c(=O)n2C | -5.23% |
